Compound activity as filed in PubChem BioAssay.
The list is not random: actives were taken first. Their share in the collection is about 0.25%.
Bim-Bcl-2 = inhibitors of Bim-Bcl-2 interaction, human. P10415. Bead-based flow cytometry, Bim peptide-Bcl-2 binding. inhibition, % at 10 µM. 190,000 compounds, 0.06% hits. AID 950; in the data active = inhibition above about 40%;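 also: 0% = no compound wells with probe peptide and 100% = reference peptide inhibitor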
Bim-Bcl-B = disrupts Bim peptide binding to human Bcl-B. Q9HD36. 190,000 compounds, 0.073% hits. inhibition, % at 10 µM. bead-based flow cytometry;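 also: 0% = tracer peptide without compound and 100% = reference inhibitor peptide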
Furin inh = blocks human furin protease activity. P09958. purified furin, fluorogenic substrate cleavage. inhibition, % at 20 µM or 30 µM. 220,000 compounds, 0.061% hits. AID 463115; in the data active = inhibition above about 25%
Target sequence (P09958 108-714 limits assumed): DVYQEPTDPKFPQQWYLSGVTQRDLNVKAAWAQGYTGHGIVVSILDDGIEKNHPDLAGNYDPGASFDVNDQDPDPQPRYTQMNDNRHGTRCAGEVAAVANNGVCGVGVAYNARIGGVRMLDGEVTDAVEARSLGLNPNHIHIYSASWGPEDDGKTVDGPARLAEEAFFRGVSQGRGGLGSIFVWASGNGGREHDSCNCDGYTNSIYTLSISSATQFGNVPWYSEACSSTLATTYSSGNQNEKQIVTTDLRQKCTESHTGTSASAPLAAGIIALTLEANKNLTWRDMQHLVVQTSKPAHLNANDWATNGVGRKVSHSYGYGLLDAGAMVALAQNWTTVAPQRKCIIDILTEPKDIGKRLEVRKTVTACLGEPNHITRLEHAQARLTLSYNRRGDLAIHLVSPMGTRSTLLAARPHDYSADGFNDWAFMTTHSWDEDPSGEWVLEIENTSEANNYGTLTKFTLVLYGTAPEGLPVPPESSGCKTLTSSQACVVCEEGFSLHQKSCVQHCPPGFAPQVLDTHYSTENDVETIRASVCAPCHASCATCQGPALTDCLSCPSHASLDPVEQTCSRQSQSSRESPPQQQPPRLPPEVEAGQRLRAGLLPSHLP
Bcl-XL Bim block = disrupts Bim peptide binding to human Bcl-XL. Q07817. inhibition, % at 10 µM. 190,000 compounds, 0.04% hits. bead flow cytometry, fluorescence
Bfl-1 Bim block = disrupts Bim binding to human Bfl-1 | Bead-based flow cytometry, Bim-Bfl-1 binding inhibition | inhibition, % at 10 µM | 190,000 compounds, 0.12% hits | AID 1008;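 also: 0% = wells without compound plus tracer and 100% = blocker peptide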
Bcl-W Bim block = human Bim-Bcl-W interaction inhibition; Q92843; bead-based flow cytometry, Bim peptide-Bcl-W binding; inhibition, % at 10 µM; 190,000 compounds, 0.02% hits;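 also: 0% = bound tracer without compound and 100% = peptide blocker; higher means less fluorescent Bim peptide bound to Bcl-W beads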
Bim-Bcl-XL DR = Bim-Bcl-XL interaction regulation, dose confirmation; shares compounds with Bfl-1 Bim block; bead-based flow cytometry, Bim-Bcl-XL binding; inhibition of binding at 100 µM; 40 tested, under 10 active; call rule not given here
* hit, by the source's call; / = no result given. Rule as the data show it, unless noted: active = inhibition above about 40%.

SMILES | Bim-Bcl-2 | Bim-Bcl-B | Furin inh | Bcl-XL Bim block | Bfl-1 Bim block | Bcl-W Bim block | Bim-Bcl-XL DR
Cc1ccc(-c2cc(-c3ccc(F)cc3)c(C#N)c(N)n2)o1 | 3 | -5 | -33 | -1 | 32 | 2 | 3.6
CCN(CC)c1ccc(NC(=O)c2ccccc2Br)cc1S(=O)(=O)Nc1ccccc1OC | 2 | -33 | -16 | -2 | 33 | 2 | -10
Cc1nc2scc(-c3ccccc3)c2c(=O)n1N | 1 | 0 | -25 | 0 | 0 | -3 | /
CCN(CC)C(=O)COC(=O)c1cc(-c2ccco2)nc2ccccc12 | 16 | 0 | -24 | 2 | 45* | 11 | 5.6
COc1ccc(NC(=O)C(Cl)=C(Cl)Cl)cn1 | 1 | 4 | -8 | 0 | 4 | 1 | /
CCN1/C(=C2\SC(=S)N(Cc3ccccc3)C2=O)Sc2ccccc21 | 5 | -24 | 0 | -7 | -4 | -7 | /
Cc1cc(-c2cc(-c3ccc(Cl)cc3)nc(N)c2C#N)co1 | 0 | -1 | -24 | 0 | 40* | 4 | 6.2
O=C(CN1C(=O)NC2(CCCCC2)C1=O)NCc1cccs1 | 1 | -2 | -17 | -3 | 0 | -1 | /
CN1CCN(C2=C(Cl)C(=O)N(C3CCCCC3)C2=O)CC1 | -6 | -11 | -29 | -3 | -12 | 0 | /
Cc1cccc(N(CC(=O)NC2CCCCC2)C(=O)Cn2nnc(-c3ccc(C)o3)n2)c1 | -2 | -2 | -23 | -3 | -9 | -2 | /
Cc1ccc(-c2cc(-c3ccc(C)o3)nc(N)c2C#N)cc1 | 85* | / | -24 | 20 | / | 17 | 0.13
O=C1/C(=C\c2ccco2)NC(=S)N1c1ccccc1 | 11 | -29 | -23 | 0 | 32 | 8 | 0.95
O=C(NCCCNC(=O)c1cncc(O)c1)c1cncc(O)c1 | -3 | -4 | -24 | 0 | -8 | 0 | /
CCN(CC)c1ccc(NC(=O)COc2ccccc2C)cc1S(=O)(=O)Nc1ccccc1OC | -5 | -32 | -20 | -11 | 38 | 0 | -9.5
CCN1C(=O)/C(=C\C=C2/C=CC=CN2CC)SC1=S | 7 | -6 | -8 | 0 | 21 | 3 | -1.7
COc1ccccc1C(=O)N/C(=N/c1nc(C)cc(C)n1)Nc1ccccc1 | / | / | 2 | / | / | / | /
S=c1[nH]cc(-c2ccccc2)n1-c1ccccc1 | 1 | -19 | -12 | 0 | 17 | 2 | -3
Cc1ccc(C=NNC(=O)CSc2nnc(-c3ccc(Cl)cc3)n2-c2ccccc2)o1 | / | / | / | / | / | / | 6.6
CCN(CC)c1ccc(NC(=O)c2ccccc2F)cc1S(=O)(=O)Nc1ccccc1OC | 4 | -31 | -21 | -6 | 29 | 3 | -11
CC1=CC(=O)c2ccccc2C1=O | -1 | -2 | -11 | 0 | 23 | 0 | /
CC(NC(=S)NCCN1CCOCC1)C12CC3CC(CC(C3)C1)C2 (stereo not drawn) | -10 | -8 | -16 | -8 | -9 | -6 | /
CN(CC1CCOCC1)C(=O)CC1C(=O)NCCN1Cc1ccc(-c2ccccc2)cc1 (stereo not drawn) | -2 | -1 | -13 | 0 | -6 | 0 | /
